Data as given in the supplement of paper PMC10849652.
Of roughly 7,900 targets only a part is listed; those with a hit were picked by preference. About 0.6% of all pairs of compound and target were hits.

Assays:
Assay in all cases: log2 fold change, soluble protein after heating vs DMSO (PISA); higher = thermal stabilisation; K562 cells, 10 uM, 30 min; active = over 0.2 and 3.5 SD of the protein, either way, in both replicates (recomputed)
[1] = compound: CS(=O)(=O)c1ccc(-c2cnc(N)c(C(=O)Nc3ccccc3)n2)cc1
How it was run: (§1)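 Soluble protein was defined as the supernatant after 21,000xg for 90 min. It came from K562 cells at 2×10^6 cells/mL given 10 μM compound for 30 min, heated in aliquots for 3 min across 48°C-58°C, pooled, and extracted in PBS with 0.5% NP-40 at 4°C, and was quantified by TMTpro 16plex LC-MS/MS with equalised channel sums. Thermal stability against control samples, from duplicates, is reported as log2 fold change.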

crizotinib = compound: C[C@@H](Oc1cc(-c2cnn(C3CCNCC3)c2)cnc1N)c1c(Cl)ccc(F)c1Cl [crizotinib]
How it was run: as §1

[2] = compound: C[C@@H]1COCCN1C2=NC(=NC(=C2)C3(CC3)S(=O)(=O)C)C4=C5C=CNC5=CC=C4
How it was run: as §1

[3] = compound: C[C@H](C1=CC=C(C=C1)C(=O)NC2=C3C=CNC3=NC=C2)N
How it was run: as §1

duvelisib = compound: C[C@H](Nc1ncnc2nc[nH]c12)c1cc2cccc(Cl)c2c(=O)n1-c1ccccc1 [duvelisib]
How it was run: as §1

gandotinib = compound: Cc1cc(Nc2cc(CN3CCOCC3)c3nc(C)c(Cc4ccc(Cl)cc4F)n3n2)n[nH]1 [gandotinib]
How it was run: as §1

tozasertib = compound: Cc1cc(Nc2cc(N3CCN(C)CC3)nc(Sc3ccc(NC(=O)C4CC4)cc3)n2)n[nH]1 [tozasertib]
How it was run: as §1

[4] = compound: Cc1cc(SCc2sc(-c3ccc(C(F)(F)F)cc3)nc2C)ccc1OCC(=O)O
How it was run: as §1

doramapimod = compound: Cc1ccc(-n2nc(C(C)(C)C)cc2NC(=O)Nc2ccc(OCCN3CCOCC3)c3ccccc23)cc1 [doramapimod]
How it was run: as §1

ispinesib = compound: Cc1ccc(C(=O)N(CCCN)[C@@H](c2nc3cc(Cl)ccc3c(=O)n2Cc2ccccc2)C(C)C)cc1 [ispinesib]
How it was run: as §1

bafetinib = compound: Cc1ccc(NC(=O)c2ccc(CN3CC[C@H](N(C)C)C3)c(C(F)(F)F)c2)cc1Nc1nccc(-c2cncnc2)n1 [bafetinib]
How it was run: as §1

[5] = compound: Cc1cccc(CC(=O)N2CCc3c2ccc(-c2cn(C)c4ncnc(N)c24)c3F)n1
How it was run: as §1

nilotinib = compound: Cc1cn(-c2cc(NC(=O)c3ccc(C)c(Nc4nccc(-c5cccnc5)n4)c3)cc(C(F)(F)F)c2)cn1 [nilotinib]
How it was run: as §1

[6] = compound: Cc1nc(Nc2n[nH]c3c2CN(C(=O)N[C@H](CN(C)C)c2ccccc2)C3(C)C)c2sccc2n1
How it was run: as §1

dasatinib = compound: Cc1nc(Nc2ncc(C(=O)Nc3c(C)cccc3Cl)s2)cc(N2CCN(CCO)CC2)n1 [dasatinib]
How it was run: as §1

[7] = compound: Cc1ncc(-c2ccnc(Nc3ccc(S(C)(=O)=O)cc3)n2)n1C(C)C
How it was run: as §1

[8] = compound: Cn1cc(-c2ccc3c(c2)CCN3C(=O)Cc2cccc(C(F)(F)F)c2)c2c(N)ncnc21
How it was run: as §1

[9] = compound: Cn1cc(-c2ccc3nnc(C(F)(F)c4ccc5ncccc5c4)n3n2)cn1
How it was run: as §1

tipifarnib = compound: Cn1cncc1[C@@](N)(c1ccc(Cl)cc1)c1ccc2c(c1)c(-c1cccc(Cl)c1)cc(=O)n2C [tipifarnib]
How it was run: as §1

mubritinib = compound: FC(F)(F)c1ccc(/C=C/c2nc(COc3ccc(CCCCn4ccnn4)cc3)co2)cc1 [mubritinib]
How it was run: as §1

Measured: log2 fold change

RBM22 (UniProt Q9NW64)
Chain of UniProt Q9NW64 (Q9NW64 whole entry, looked up): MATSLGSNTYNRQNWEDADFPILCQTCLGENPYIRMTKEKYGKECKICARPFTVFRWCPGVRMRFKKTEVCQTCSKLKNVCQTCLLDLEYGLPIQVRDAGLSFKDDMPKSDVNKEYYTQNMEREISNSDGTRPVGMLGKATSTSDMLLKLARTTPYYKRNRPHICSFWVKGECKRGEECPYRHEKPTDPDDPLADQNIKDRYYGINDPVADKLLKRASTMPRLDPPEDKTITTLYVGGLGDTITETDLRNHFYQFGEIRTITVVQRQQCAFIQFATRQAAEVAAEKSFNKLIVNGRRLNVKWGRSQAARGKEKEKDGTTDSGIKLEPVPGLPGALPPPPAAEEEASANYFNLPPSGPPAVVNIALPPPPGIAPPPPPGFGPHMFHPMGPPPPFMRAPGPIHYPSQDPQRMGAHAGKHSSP
inactive: [1] -0.045 | crizotinib 0.061 | [2] -0.053 | [3] 0.121 | duvelisib -0.052 | gandotinib -0.04 | tozasertib -0.052 | [4] 0 | doramapimod -0.025 | ispinesib -0.053 | bafetinib -0.085 | [5] 0 | nilotinib -0.019 | [6] -0.051 | dasatinib -0.07 | [7] 0.024 | [8] -0.133 | [9] -0.071 | tipifarnib 0.008 | mubritinib -0.048

SDHAF4 (UniProt Q5VUM1)
Chain of UniProt Q5VUM1 (Q5VUM1 whole entry, looked up): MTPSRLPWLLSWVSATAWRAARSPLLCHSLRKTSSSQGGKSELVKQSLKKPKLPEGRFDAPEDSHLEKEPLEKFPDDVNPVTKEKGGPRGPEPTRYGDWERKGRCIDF
inactive: [1] 0.033 | crizotinib -0.047 | [2] 0.153 | [3] 0.181 | duvelisib 0.003 | tozasertib 0 | [4] -0.038 | doramapimod 0.091 | bafetinib -0.078 | nilotinib -0.043 | [6] -0.003 | dasatinib 0.034 | [7] 0.056 | [8] 0.077 | tipifarnib -0.041 | mubritinib 0.03

RAB3IL1 (UniProt E9PK89)
inactive: [1] 0.036 | crizotinib -0.003 | [2] 0.163 | [3] -0.211 | gandotinib 0.154 | tozasertib -0.099 | doramapimod -0.07 | ispinesib 0.07 | bafetinib -0.053 | [5] 0.01 | nilotinib -0.007 | [6] -0.189 | [7] -0.101 | [8] 0.258 | [9] 0.056 | tipifarnib -0.035

RRAGC (UniProt Q9HB90)
Chain of UniProt Q9HB90 (Q9HB90 whole entry, looked up): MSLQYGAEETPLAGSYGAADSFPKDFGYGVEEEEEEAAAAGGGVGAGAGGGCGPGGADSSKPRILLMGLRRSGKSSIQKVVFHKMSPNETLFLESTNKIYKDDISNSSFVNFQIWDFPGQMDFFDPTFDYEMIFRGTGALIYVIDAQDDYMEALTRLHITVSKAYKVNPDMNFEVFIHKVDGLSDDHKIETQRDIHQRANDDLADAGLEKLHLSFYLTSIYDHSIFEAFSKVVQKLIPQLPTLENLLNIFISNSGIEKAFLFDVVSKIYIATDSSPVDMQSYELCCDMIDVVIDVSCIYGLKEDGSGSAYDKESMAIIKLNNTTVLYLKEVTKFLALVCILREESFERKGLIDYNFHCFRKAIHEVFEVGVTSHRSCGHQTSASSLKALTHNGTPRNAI
inactive: [1] 0.016 | crizotinib -0.262 | [2] 0.008 | [3] -0.027 | duvelisib 0.053 | gandotinib 0 | tozasertib -0.061 | [4] -0.039 | doramapimod 0.019 | ispinesib -0.153 | bafetinib -0.07 | [5] -0.054 | nilotinib -0.005 | [6] 0.022 | dasatinib 0.05 | [7] -0.021 | [8] 0.001 | [9] 0.05 | tipifarnib -0.027 | mubritinib 0.031

RNF2 (UniProt Q99496)
Chain of UniProt Q99496 (Q99496 whole entry, looked up): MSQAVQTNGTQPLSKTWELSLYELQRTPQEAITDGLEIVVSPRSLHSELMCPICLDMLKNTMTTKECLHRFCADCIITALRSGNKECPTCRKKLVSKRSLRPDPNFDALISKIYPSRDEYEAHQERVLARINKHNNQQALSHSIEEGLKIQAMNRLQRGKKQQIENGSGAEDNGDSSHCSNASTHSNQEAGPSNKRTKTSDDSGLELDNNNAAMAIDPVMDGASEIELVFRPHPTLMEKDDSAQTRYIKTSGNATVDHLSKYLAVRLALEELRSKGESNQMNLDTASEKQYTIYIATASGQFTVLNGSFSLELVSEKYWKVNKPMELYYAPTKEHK
inactive: [1] 0.008 | crizotinib -0.028 | [2] -0.013 | [3] -0.105 | duvelisib -0.033 | gandotinib -0.091 | tozasertib 0.149 | [4] 0.073 | doramapimod -0.093 | bafetinib -0.102 | [5] 0.022 | nilotinib 0.065 | [6] -0.214 | dasatinib -0.106 | [7] 0.061 | [8] -0.005 | tipifarnib -0.026 | mubritinib -0.031

RIOK3 (UniProt O14730)
Chain of UniProt O14730 (O14730 whole entry, looked up): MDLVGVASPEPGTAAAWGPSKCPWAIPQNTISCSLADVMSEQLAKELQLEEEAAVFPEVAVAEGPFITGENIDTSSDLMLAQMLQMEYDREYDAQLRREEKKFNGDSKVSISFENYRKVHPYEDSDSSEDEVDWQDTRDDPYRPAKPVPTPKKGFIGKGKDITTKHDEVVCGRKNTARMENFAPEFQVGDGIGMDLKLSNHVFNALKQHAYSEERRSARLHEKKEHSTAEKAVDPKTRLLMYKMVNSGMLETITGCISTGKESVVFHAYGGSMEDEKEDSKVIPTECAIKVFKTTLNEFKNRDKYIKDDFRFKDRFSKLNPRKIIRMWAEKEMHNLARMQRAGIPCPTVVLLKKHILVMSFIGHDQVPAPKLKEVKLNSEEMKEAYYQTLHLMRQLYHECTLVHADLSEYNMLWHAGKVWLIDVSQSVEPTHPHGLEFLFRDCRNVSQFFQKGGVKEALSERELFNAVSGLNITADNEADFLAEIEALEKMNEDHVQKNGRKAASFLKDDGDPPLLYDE
inactive: [1] -0.004 | crizotinib -0.031 | [2] 0.029 | [3] -0.026 | duvelisib 0.034 | gandotinib 0.086 | tozasertib -0.033 | [4] -0.011 | doramapimod -0.019 | ispinesib -0.004 | bafetinib -0.004 | [5] -0.02 | nilotinib -0.017 | [6] 0.06 | dasatinib 0.053 | [7] -0.01 | [8] 0.018 | [9] -0.005 | tipifarnib 0.002 | mubritinib 0.017

SF3B5 (UniProt Q9BWJ5)
Chain of UniProt Q9BWJ5 (Q9BWJ5 whole entry, looked up): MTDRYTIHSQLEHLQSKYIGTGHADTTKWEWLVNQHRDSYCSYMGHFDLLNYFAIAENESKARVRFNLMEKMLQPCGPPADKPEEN
inactive: [1] 0.027 | crizotinib -0.012 | [2] 0.176 | duvelisib 0.358 | gandotinib 0.087 | tozasertib -0.152 | [4] 0.002 | doramapimod -0.089 | bafetinib -0.115 | [5] -0.056 | nilotinib 0.029 | [6] 0.008 | dasatinib -0.189 | [7] -0.064 | tipifarnib -0.018 | mubritinib -0.043

ROR2 (UniProt Q01974)
Chain of UniProt Q01974 (Q01974 whole entry, looked up): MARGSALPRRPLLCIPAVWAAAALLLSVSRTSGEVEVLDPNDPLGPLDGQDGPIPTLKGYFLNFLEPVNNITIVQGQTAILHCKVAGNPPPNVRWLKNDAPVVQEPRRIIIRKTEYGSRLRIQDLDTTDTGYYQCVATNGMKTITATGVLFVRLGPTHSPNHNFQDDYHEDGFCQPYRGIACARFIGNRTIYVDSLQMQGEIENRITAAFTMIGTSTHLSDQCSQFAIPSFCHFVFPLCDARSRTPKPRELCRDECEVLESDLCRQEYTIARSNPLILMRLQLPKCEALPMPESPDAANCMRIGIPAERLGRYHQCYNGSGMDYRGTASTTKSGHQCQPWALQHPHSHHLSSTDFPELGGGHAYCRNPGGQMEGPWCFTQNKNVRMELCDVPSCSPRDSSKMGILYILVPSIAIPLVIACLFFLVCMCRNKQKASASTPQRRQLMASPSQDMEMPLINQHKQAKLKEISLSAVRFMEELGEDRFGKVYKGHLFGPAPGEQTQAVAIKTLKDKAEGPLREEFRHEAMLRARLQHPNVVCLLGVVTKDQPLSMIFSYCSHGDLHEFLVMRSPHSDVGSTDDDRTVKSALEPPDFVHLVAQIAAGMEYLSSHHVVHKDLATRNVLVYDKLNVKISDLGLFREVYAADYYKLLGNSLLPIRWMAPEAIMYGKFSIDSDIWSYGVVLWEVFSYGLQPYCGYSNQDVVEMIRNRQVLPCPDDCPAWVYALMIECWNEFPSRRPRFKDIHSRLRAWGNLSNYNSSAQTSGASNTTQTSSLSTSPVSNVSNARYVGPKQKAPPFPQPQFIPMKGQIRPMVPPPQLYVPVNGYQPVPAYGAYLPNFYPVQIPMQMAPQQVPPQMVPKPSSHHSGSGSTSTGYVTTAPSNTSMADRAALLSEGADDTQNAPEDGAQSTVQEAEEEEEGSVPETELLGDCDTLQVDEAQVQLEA
inactive: [1] 0.028 | crizotinib 0.007 | [2] 0.081 | [3] -0.031 | duvelisib 0.049 | gandotinib -0.007 | tozasertib -0.025 | [4] 0.097 | doramapimod -0.04 | ispinesib 0.083 | bafetinib 0.024 | [5] 0.052 | nilotinib 0.009 | [6] -0.105 | dasatinib -0.124 | [7] 0.063 | [8] 0.043 | [9] -0.041 | tipifarnib 0.03 | mubritinib 0.029

RBBP6 (UniProt Q7Z6E9)
Chain of UniProt Q7Z6E9 (Q7Z6E9 whole entry, looked up): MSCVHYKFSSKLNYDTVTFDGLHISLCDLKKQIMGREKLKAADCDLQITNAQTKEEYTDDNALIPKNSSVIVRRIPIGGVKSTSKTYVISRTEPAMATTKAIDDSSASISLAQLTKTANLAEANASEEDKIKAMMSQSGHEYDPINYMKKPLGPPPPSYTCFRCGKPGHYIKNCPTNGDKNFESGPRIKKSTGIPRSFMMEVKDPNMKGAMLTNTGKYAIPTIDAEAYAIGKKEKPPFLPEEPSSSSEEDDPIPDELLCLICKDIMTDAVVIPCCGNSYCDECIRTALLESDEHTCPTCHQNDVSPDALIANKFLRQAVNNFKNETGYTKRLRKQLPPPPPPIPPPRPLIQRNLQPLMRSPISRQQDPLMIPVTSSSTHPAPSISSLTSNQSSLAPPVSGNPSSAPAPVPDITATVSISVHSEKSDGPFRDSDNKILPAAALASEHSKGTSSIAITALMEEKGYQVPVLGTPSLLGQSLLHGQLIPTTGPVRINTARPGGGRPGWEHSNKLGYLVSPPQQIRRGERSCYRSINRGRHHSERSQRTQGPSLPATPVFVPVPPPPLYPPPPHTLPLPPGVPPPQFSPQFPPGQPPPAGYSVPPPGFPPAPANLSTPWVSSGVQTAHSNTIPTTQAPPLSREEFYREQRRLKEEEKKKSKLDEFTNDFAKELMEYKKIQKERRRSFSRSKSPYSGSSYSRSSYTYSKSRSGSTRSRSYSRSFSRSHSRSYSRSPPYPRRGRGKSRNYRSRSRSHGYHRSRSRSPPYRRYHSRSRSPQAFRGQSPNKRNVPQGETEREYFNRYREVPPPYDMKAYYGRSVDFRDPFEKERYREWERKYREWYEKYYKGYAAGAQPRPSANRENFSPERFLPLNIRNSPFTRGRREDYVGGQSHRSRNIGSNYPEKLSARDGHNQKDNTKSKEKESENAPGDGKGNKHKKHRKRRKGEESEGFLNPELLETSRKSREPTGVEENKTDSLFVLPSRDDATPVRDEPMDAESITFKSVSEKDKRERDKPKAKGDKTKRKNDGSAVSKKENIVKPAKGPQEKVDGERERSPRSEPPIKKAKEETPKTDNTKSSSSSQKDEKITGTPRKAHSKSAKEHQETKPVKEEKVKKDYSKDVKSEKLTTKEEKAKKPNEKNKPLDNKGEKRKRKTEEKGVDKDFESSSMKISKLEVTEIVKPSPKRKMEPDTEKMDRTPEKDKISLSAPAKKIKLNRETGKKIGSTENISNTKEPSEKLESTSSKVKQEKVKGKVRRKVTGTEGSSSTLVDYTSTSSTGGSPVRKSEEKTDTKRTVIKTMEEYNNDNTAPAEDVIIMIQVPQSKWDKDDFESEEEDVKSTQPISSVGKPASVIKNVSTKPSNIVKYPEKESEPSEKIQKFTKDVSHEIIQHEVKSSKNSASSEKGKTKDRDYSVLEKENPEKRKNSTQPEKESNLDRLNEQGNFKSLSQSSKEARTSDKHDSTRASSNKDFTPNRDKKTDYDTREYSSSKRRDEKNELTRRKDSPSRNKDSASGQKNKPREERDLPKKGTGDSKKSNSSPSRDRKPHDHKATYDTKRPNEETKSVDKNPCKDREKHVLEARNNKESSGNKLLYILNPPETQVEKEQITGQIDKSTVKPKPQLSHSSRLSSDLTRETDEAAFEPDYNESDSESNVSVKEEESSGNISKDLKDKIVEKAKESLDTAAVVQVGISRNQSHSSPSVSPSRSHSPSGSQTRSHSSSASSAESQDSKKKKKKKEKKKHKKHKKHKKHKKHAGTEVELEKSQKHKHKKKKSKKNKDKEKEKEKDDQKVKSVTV
inactive: [1] -0.117 | crizotinib -0.158 | [2] -0.036 | [3] 0.072 | gandotinib -0.066 | tozasertib 0.03 | doramapimod 0.012 | ispinesib 0.168 | bafetinib -0.018 | [5] -0.004 | nilotinib 0 | [6] -0.031 | [7] -0.003 | [8] 0.003 | [9] -0.01 | tipifarnib -0.058 | mubritinib -0.171
